Laboratory results: PubChem BioAssay (EPA / NIEHS)
Active and inactive are the calls of the source. How the source made its calls: active means hit-call score of the fitted dose curve at least 0.9, where 1 is the maximum; inactive means score below 0.9.

These molecules were tested on Forkhead box O1 (FOXO1), FOXO1 (gene 2308) (assay: LTEA_HepaRG_FOXO1: Life Technologies and Expression Analysis (LTEA) Assay for Forkhead box O1 (FOXO1) using HepaRG (AID 2283456)). Settings: mRNA level, 48 h; actives raise or lower the signal.
Procedure: LTEA_HepaRG is a cell based, multiplexed-readout assay that uses HepaRG, a human liver cell line, with measurements taken at 48 hours after chemical dosing on a 96-well plate.LTEA_HepaRG_FOXO1 is one of 102 assay component(s) measured in the LTEA HepaRG cell culture assay. It is a marker of Cell proliferation, survival, death.Data from the assay component LTEA_HepaRG_FOXO1 was analyzed into 1 endpoint. This assay endpoint, LTEA_HepaRG_FOXO1, was analyzed with bidirectional fitting relative to DMSO as the negative control and baseline of activity. Using a type of inducible reporter, measures of mRNA induction for gain or loss-of-signal activity can be used to understand regulation of transcription factor activity. To generalize the intended target to other relatable targets, this assay endpoint is annotated to the dna binding intended target family, where the subfamily is forkhead box protein.
A total of 1060 chemcials from the ToxCast library were tested in eight-point concentration-response experiments. Cell culture and cytotoxicity assays were conducted at Thermo Fisher Scientific's Custom Services facility (Madison, WI). A single lot of human HepaRG cells (Thermo Fisher Scientific, Frederick, MD) was used for the cell culture experiments. 96-well format collagen type I coated plates of human HepaRG cells were prepared using established methods. Briefly, cryopreserved HepaRG cells were thawed, plated at a density of approximately 100,000 cells/well in HepaRG Thaw, Plate, and General Purpose media (HPRG770, Thermo Fisher Scientific), and incubated for 48 hours. 0.5% DMSO was selected as vehicle control to balance the requisite need of DMSO in HepaRG cultures to maintain differentiation (for example, baseline metabolism, proportions of hepatocytes vs. cholangiocytes), while enabling further hepatic receptor pathway activation (for example, PXR and CAR) in response to chemical exposure. 48 hours after plating, the culture medium was replaced with HepaRG Serum-Free Incudtion Media. Cells were exposed to each test chemical in duplicate and maintained in CO2 incubators for another 48 hours. Chemical plates were thawed to room temperature and 200x concentrations of treatment groups were prepared. 8-point conentration-reponse curves were made with the highest exposure at 100 uM, followed by half-log dilutions, all in 0.5% DMSO. Each test plate contained variouse controls, induction positive controls (1mM phenobarbital), cytotoxicity positive controls ([…] aflatoxin B1), vehicle controls (0.5% DMSO), and total lysis controls (0.5% DMSO). Cell morphology images were taken using an Essen IncuCyte FLR automated microscope, with six 96-well plates imaged in about 24 minutes. Images were captured and exported and JPEG files. Spent culture media was transfered to black-well plates for the LDH assay, and remaining media was sorted at -80 C for later use. Cells were treated with RLT buffer and frozen until shipped for gene expression analysis. Total RNA was isolated from the cell suspension in 75 uL of Buffer RLT (Qiagen, Germantown, MD 20874) by Quintiles/Expression Analysis (Durham, NC) using a custom isolation procedure. Total RNA from each plate well was transferred to a preamplification plate. Fluidigm's 96.96 Dynamic ArrayTM (Fluidigm, Amsterdam, the Netherlands) technology was used for gene expression analyses by quantitative reverse transcription polymerase chain reaction (qRT-PCR, performed by Quintiles/Expression Analysis, Durham, NC)89. Standard TaqManTM Assays (Applied Biosystems/ThermoFisher Scientific, Foster City, CA) were used to assess the expression of 93 genes selected based on their selectivity and sensitivity to important hepatic receptors known to be modulated by environmental chemicals; importance in human hepatocyte functionality; and hepatotoxicity. […]

SMILES | outcome | AC50
c1ccc2c(c1)oc1ccccc12 | inactive | 
O=P(OCCCl)(OCCCl)OCCCl | inactive | 
O=C1CCCO1 | inactive | 
CC(C)(O)c1cnn2c(-c3ccc(F)c(-c4c(F)cccc4C#N)c3)cnc2n1 | inactive | 
Cc1cccc(N)c1N | inactive | 
CCNS(=O)(=O)C(F)(F)C(F)(F)C(F)(F)C(F)(F)C(F)(F)C(F)(F)C(F)(F)C(F)(F)F | inactive | 
N#CC(Br)(Br)C(N)=O | inactive | 
COP(=S)(OC)SCN1C(=O)c2ccccc2C1=O | inactive | 
O=[N+]([O-])C(Br)(CO)CO | inactive | 
CCN(CC)N=O | inactive | 
CCCCC(CC)COC(=O)c1ccc(C(=O)OCC(CC)CCCC)c(C(=O)OCC(CC)CCCC)c1 (stereo not given) | inactive | 
c1ccc(NNc2ccccc2)cc1 | inactive | 
[Cl-].[Cl-].[Hg+2] | inactive | 
CCCCCCCCCCCCCN1CC(C)OC(C)C1 (stereo not given) | inactive | 
O=C(Oc1ccc(Br)cc1)N1CCN2CCC1CC2 | inactive | 
CC(C)COC(=O)c1ccccc1C(=O)OCC(C)C | inactive | 
CCOC(=O)[C@]1(c2ccccc2)Oc2ccccc2[C@@H]1N |  | 83.3 µM (active)
COc1cc(C=O)cc2c1[C@H](COC(N)=O)[C@]1(OC(C)=O)ON2C[C@H]2[C@@H]1N2C(C)=O |  | 3.75 µM (active)
CNC(=O)Oc1cccc2c1OC(C)(C)C2 | inactive | 
O=C(N[C@H](c1ccccc1)[C@@H]1CN2CCC1CC2)c1c(Cl)ccc(C(F)(F)F)c1Cl |  | 74.5 µM (active)

SMILES | outcome | AC50
c1ccc(N=Nc2ccccc2)cc1 | inactive | 
ClC1=C(Cl)C2(Cl)C3C(Cl)C=CC3C1(Cl)C2(Cl)Cl (stereo not given) | inactive | 
Cc1ccc(N)cc1 | inactive | 
Nc1ccc(Oc2ccc(N)cc2)cc1 | inactive | 
CCCCCCCCOC(=O)c1ccc(C(=O)OCCCCCCCC)c(C(=O)OCCCCCCCC)c1 | inactive | 
Clc1ccc(Cl)c(Cl)c1 | inactive | 
Cc1ccc(N)c(N)c1 | inactive | 
CC(C)(OOC(C)(C)c1ccccc1)c1ccccc1 | inactive | 
O=Cc1ccco1 | inactive | 
CCCSC(=O)N(CCC)CCC | inactive | 
O=C(O)C1C2CCC(O2)C1C(=O)O (stereo not given) | inactive | 
c1ccc(C2CO2)cc1 (stereo not given) | inactive | 
CN(C)c1ccccc1 | inactive | 
CC(C)(C)OOC(=O)c1ccccc1 | inactive | 
C[C@]12C=CC3=C4CCC(=O)C=C4CC[C@H]3[C@@H]1CC[C@@H]2O | inactive | 
CN(C)[C@@H]1C(=O)C(C(N)=O)=C(O)[C@@]2(O)C(=O)C3=C(O)c4c(O)cccc4[C@@](C)(O)[C@H]3C[C@@H]12 | inactive | 
[As]#[In] | inactive | 
COC(=O)Nc1nc2ccccc2[nH]1 | inactive | 
Brc1ccc(Oc2ccccc2)cc1 | inactive | 
CCCCCCCCn1sccc1=O | inactive | 
